Results filed as inconclusive are left out. A number with no mark means an inactive call. Active and inactive are the calls of the source. Calls come from the whole dose curve; as a rule, active = well fitted activation curve with a large enough effect in the repeat runs; inconclusive = weak or mixed curves; inactive = no such curve, though single readings can be large or run the other way. Positions of bridges follow the written chain, without caps; N, C: chain ends. Non-standard residues stand in square brackets, D forms with d. Residues, ends and D or L forms follow the SMILES beside them. *: point of attachment. X2 = CC[C@H](C)CCCCC(=O)*; Dab = NCC[C@H](N)C(=O)O

Our source for the max activation and Potency values is PubChem BioAssay (Tox21).
% is set by controls: 0 for no effect and ±100 for the full control effect; potency is the fitted concentration of half-maximal effect.

In this assay the target is Nuclear receptor subfamily 1 group I member 2 (Rattus norvegicus) (UniProt Q9R1A7). The assay is described as follows: Rat pregnane X receptor (rPXR) activation by small molecules, qHTS assay (AID 1346983). Note: nearly all actives have a fitted effect of over 20% in size. To be noted: rPXR luciferase reporter cells, One-Glo luminescence, 24 h; max activation: stronger effect = higher value. The source says: National Center for Advancing Translational Sciences [NCATS] NIH Chemical Genomics Center [NCGC] U.S. Environmental Protection Agency [EPA] National Institutes of Environmental Health Sciences [NIEHS] National Toxicology Program [NTP] Assay overview: The Pregnane X receptor (PXR), a ligand activated nuclear receptor plays a critical role in the regulation of genes involved in drug metabolism and transporters. PXR binds xenobiotics and when compounds interact with PXR produces enhanced expression of CYP3A genes. In humans PXR activation and CYP3A4 induction can be problematic due to their interactions with co-medicated drugs and decrease their efficacy or increase their own metabolism. However, there are known species-specific differences with regard to PXR activation that should be taken into account when animal PXR data are extrapolated to humans. A cell based rat PXR (rPXR) assay (developed by Puracyp, Inc., CA) was used to assess the activation of rPXR.
Nuclear receptor subfamily 1 group I member 2 (Rattus norvegicus), sequence (Q9R1A7 whole entry, looked up): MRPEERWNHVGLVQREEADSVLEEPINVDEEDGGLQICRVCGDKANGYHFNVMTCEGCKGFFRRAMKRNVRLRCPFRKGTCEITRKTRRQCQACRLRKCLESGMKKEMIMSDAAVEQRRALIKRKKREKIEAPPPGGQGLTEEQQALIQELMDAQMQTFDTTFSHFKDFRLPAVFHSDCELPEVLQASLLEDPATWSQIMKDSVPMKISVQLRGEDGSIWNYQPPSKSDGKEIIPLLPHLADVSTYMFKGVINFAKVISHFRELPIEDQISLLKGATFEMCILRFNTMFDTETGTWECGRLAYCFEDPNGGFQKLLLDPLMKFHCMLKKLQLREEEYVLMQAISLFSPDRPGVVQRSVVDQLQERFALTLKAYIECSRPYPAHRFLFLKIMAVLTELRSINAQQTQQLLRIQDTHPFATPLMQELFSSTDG
Assay Protocol Summary: rPXR cells were dispensed at 2,000 per well in 5uL of assay medium into white, solid-bottom 1536-well plates using a Multidrop Combi dispenser (Thermo Scientific). The assay plates were incubated at 37 C for 5hr before transferring 23 nL of test compounds dissolved in DMSO and positive control via Pintool station (Wako). The assay plates were incubated at 37 C for 24 hr. Then 5ul One-Glo assay reagent (Promega) was added to each plate by a Flying Reagent Dispenser (FRD, Aurora Discovery) and following 30 min incubation at room temperature, luciferase activity was quantified on a ViewLux plate reader (Perkin Elmer).
For the compound `O=C(O)C1=C(CSc2nnnn2CS(=O)(=O)O)CS[C@@H]2[C@H](NC(=O)[C@H](O)c3ccccc3)C(=O)N12`, the max activation is -0.182%.

For the compound `CCCCCCCCCCCCCCCCCCCCCC(=O)Nc1ccn([C@@H]2O[C@H](CO)[C@@H](O)[C@@H]2O)c(=O)n1`, the max activation was -4.2%.

For `C[C@]12CC[C@@H]3c4ccc(OC(=O)c5ccccc5)cc4CC[C@H]3[C@@H]1CC[C@@H]2O`, the max activation was -1.5%.

Take `CCOC(=O)c1c[nH]c2cc(OCC(C)C)c(OCC(C)C)cc2c1=O`: the max activation was -0.745%.

`C#C[C@]1(O)CC[C@H]2[C@@H]3CCC4=CCCC[C@@H]4[C@H]3C(=C)C[C@@]21CC`: the max activation is -4.59%.

As for `CCCc1ccc(C(=O)O)cc1`, the max activation is -2.43%.

With `OC[C@H]1OC([S-])[C@H](O)[C@@H](O)[C@@H]1O.[Au+]` (stereo not given in full), the max activation is -6.36%.

Take `CN1CCN(C(c2ccccc2)c2ccc(Cl)cc2)CC1` (stereo not given): the max activation was -0.288%.

For the compound `O=c1oc2cc(O)ccc2s1`, the max activation was -17.1%.

On to `OC[C@H]1O[C@@H](O[C@H]2[C@H](O)[C@@H](O)[C@H](O)O[C@@H]2CO)[C@H](O)[C@@H](O)[C@@H]1O`, for which the max activation is -4.71%.

Consider `COc1ccc(C(=O)CCC(=O)O)c2ccccc12`, for which the max activation was -4.04%.

Regarding `C[C@]12CCC(=O)C[C@@H]1CC[C@@H]1[C@@H]2CC[C@]2(C)C=CC[C@@H]12`, the max activation is -0.035%.

Turning to `CO[C@H]1C[C@@H]2CC[C@@H](C)[C@@](O)(O2)C(=O)C(=O)N2CCCC[C@H]2C(=O)O[C@H]([C@H](C)C[C@@H]2CC[C@@H](OC(=O)C(C)(CO)CO)[C@H](OC)C2)CC(=O)[C@H](C)/C=C(\C)[C@@H](O)[C@@H](OC)C(=O)[C@H](C)C[C@H](C)/C=C/C=C/C=C/1C`, the max activation was 0.976%.

As for `CC1CS(=O)(=O)CCN1/N=C/c1ccc([N+](=O)[O-])o1` (stereo not given), the max activation was -7.04%.

Consider `NC(N)=NCC1COc2ccccc2O1` (stereo not given), for which the max activation was -4.35%.

Turning to `CC(CN(C)C)CN1c2ccccc2Sc2ccc(C(F)(F)F)cc21` (stereo not given), the max activation is 2.66%.

With `CC(=O)O[C@]1(C(C)=O)CC[C@H]2[C@@H]3CCC4=CC(=O)CC[C@]4(C)[C@@]3(F)[C@@H](O)C[C@@]21C`, the Potency is 3.55 µM (active).

Take `CC(/C=C/C=C(\C)C(=O)O[C@@H]1O[C@H](CO[C@@H]2O[C@H](CO)[C@@H](O)[C@H](O)[C@H]2O)[C@@H](O)[C@H](O)[C@H]1O)=C\C=C\C=C(C)\C=C\C=C(/C)C(=O)O[C@@H]1O[C@H](CO[C@@H]2O[C@H](CO)[C@@H](O)[C@H](O)[C@H]2O)[C@@H](O)[C@H](O)[C@H]1O`: the max activation is -0.182%.

For `CC1(C)S[C@@H]2[C@H](NC(=O)C3(N)CCCCC3)C(=O)N2[C@H]1C(=O)O`, the max activation is -4.4%.

For the compound `CO[C@H]1C=CO[C@@]2(C)Oc3c(C)c(O)c4c(O)c(c5c(nc6cc(C)ccn65)c4c3C2=O)NC(=O)/C(C)=C\C=C[C@H](C)[C@H](O)[C@@H](C)[C@@H](O)[C@@H](C)[C@H](OC(C)=O)[C@@H]1C`, the max activation is -6.53%.

Turning to `C[C@H](N)C(=O)N[C@@H](C)P(=O)(O)O`, the max activation was -2.51%.

As to `CC(C)(C)C(=O)OCOC(=O)[C@@H]1N2C(=O)[C@@H](N=CN3CCCCCC3)[C@H]2SC1(C)C`, the max activation was -0.301%.

As to `CC(C)(CO)[C@@H](O)C(=O)NCCC(=O)NCCSSCCNC(=O)CCNC(=O)[C@H](O)C(C)(C)CO`, the max activation is -1.96%.

For the compound `CO/N=C(\C(=O)N[C@@H]1C(=O)N2C(C(=O)O)=C(CSC(=O)c3ccco3)CS[C@H]12)c1csc(N)n1`, the max activation was -5.54%.

Take `Cc1nc(NS(=O)(=O)c2ccc(N)cc2)nc(C)c1Br`: the max activation is -1.45%.

Take `CC(=O)N[C@@H]([C@@H](O)[C@H](O)[C@H](O)CO)[C@@H](O)CC(=O)C(=O)O`: the max activation was -0.275%.

Take `CCN(CC)CCOCCOC(=O)C(CC)(CC)c1ccccc1`: the max activation is 2.25%.

For `NC(=S)N=Nc1ccc(NN=C(N)N)cc1`, the max activation is -0.862%.

For the compound `CC(C)C(=O)OCC(=O)[C@@]12O[C@H](C3CCCCC3)O[C@@H]1C[C@H]1[C@@H]3CCC4=CC(=O)C=C[C@]4(C)[C@H]3[C@@H](O)C[C@@]12C`, the Potency is 7.94 µM (active).

Regarding `[O]=[Bi][O]C(=O)[O][Bi]=[O]`, the max activation is -3.15%.

`COC(=O)CC[C@H](N)C(=O)O`: the max activation was -5.81%.

As to `CO[C@H]1C[C@H](O[C@@H]2/C(C)=C/C[C@@H]3C[C@@H](C[C@]4(CC[C@H](C)[C@@H](C5CCCCC5)O4)O3)OC(=O)[C@@H]3C=C(C)/C(=N/O)[C@H]4OC/C(=C\C=C\[C@@H]2C)[C@]43O)O[C@@H](C)[C@@H]1O`, the max activation is -0.144%.

Turning to `C=CCNC1=C2C[C@@H](C)C[C@H](OC)[C@H](O)[C@@H](C)/C=C(\C)[C@H](OC(N)=O)[C@@H](OC)/C=C\C=C(/C)C(=O)NC(=CC1=O)C2=O`, the max activation is -14.2%.

For the compound `C[C@@](Cc1ccc(O)c(O)c1)(NN)C(=O)O`, the max activation was -6.63%.

On to `O=C1NCCN1c1ncc([N+](=O)[O-])s1`, for which the max activation was -1.52%.

As to `CC[C@H](C)CCCCC(=O)N[C@@H](CCN)C(=O)N[C@H](C(=O)N[C@@H](CCN)C(=O)N[C@H]1CCNC(=O)[C@@H]([C@H](C)O)NC(=O)[C@H](CCN)NC(=O)[C@H](CCN)NC(=O)[C@H](CC(C)C)NC(=O)[C@@H](CC(C)C)NC(=O)[C@H](CCN)NC1=O)[C@@H](C)O` (X2-[Dab]T[Dab][Dab][Dab][dL]L[Dab][Dab][dT]; lactam 4-C), the max activation was -4.02%.

In the case of `CC(C)(C)NC[C@H](O)COc1ccccc1C1CCCC1`, the max activation was -2.28%.

On to `O=C(OC[C@H]1O[C@](O)(COC(=O)c2cccnc2)[C@@H](OC(=O)c2cccnc2)[C@@H]1OC(=O)c1cccnc1)c1cccnc1`, for which the max activation is 1.1%.

Turning to `CCN(CC)CCOc1ccc2nc(N(C)C)sc2c1`, the max activation is 2.91%.

In the case of `CC[C@@H]1/C=C(\C)C[C@H](C)C[C@H](OC)[C@H]2O[C@@](O)(C(=O)C(=O)N3CCCC[C@H]3C(=O)O[C@H](/C(C)=C/[C@@H]3CC[C@@H](Cl)[C@H](OC)C3)[C@H](C)[C@@H](O)CC1=O)[C@H](C)C[C@@H]2OC`, the max activation was -6.11%.
